# Rows were chosen to be rich in hits. Some 3.2% of all compounds tested hit in one or more screens of this group.
# aDG glyco up = alpha-DG glycosylation activation | Pro5-aDG cells, alpha-DG glycosylation AlphaScreen (IIH6); 0% Pro5, 100% B10-LARGE cell signal | activation, % at 10 µM | 360,000 compounds, 0.22% hits | AID 624168;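 active = activation of at least 8% versus controls, or a plate z-score of at least 8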;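 note: Pro5 are CHO cells carrying HIG-tagged alpha-DG that lacks glycosylation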
# CRFBP-R2 block = CRF-BP/CRF-R2 complex antagonism. HEK293 CRF-R2/CRF-BP, CRF-induced calcium fluorescence. inhibition, % at 11.8 µM. 350,000 compounds, 0.59% hits;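 active = inhibition of the ligand-induced calcium signal above about 50% at the single tested concentration, limit read from the data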
# PfG6PD inh = PfG6PD (Plasmodium falciparum) enzyme inhibition. PfGluPho enzyme, NADPH resazurin-diaphorase fluorescence. inhibition, % at 20 µM. 350,000 compounds, 0.78% hits;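 active = inhibition reaching at least a set limit at 20 µM in the primary screen, cut at about 59% in these data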;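 note: 0% = DMSO wells with substrate and 100% = DMSO wells lacking glucose-6-phosphate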
# H9c2 protect = modulators protecting cardiomyocytes from myocardial damage; H9c2 cardiomyocytes, H2O2 injury protection, ATPLite, 2 h; protection from H2O2 cell death, % at 20 µM; 360,000 compounds, 0.63% hits; AID 588492;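 active = compounds giving at least 50% protection of heart cells from peroxide-induced death in the single-dose screen, raw or plate-pattern-corrected value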;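 note: 0% = DMSO wells with peroxide and 100% = DMSO wells without peroxide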
# FAS TE block = inhibitors of human fatty acid synthase thioesterase domain; 360,000 compounds, 0.67% hits; AID 602261; P49327; inhibition, % at 15 µM; recombinant FAS-TE, OMFH fluorogenic substrate, fluorescence endpoint;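 active = compounds whose normalised, plate-corrected inhibition of enzyme fluorescence in the single-dose primary screen is 50% or more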;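 note: 0% = DMSO with enzyme and 100% = substrate without enzyme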
# Target sequence (P49327 whole entry, looked up, the tested form may be a part): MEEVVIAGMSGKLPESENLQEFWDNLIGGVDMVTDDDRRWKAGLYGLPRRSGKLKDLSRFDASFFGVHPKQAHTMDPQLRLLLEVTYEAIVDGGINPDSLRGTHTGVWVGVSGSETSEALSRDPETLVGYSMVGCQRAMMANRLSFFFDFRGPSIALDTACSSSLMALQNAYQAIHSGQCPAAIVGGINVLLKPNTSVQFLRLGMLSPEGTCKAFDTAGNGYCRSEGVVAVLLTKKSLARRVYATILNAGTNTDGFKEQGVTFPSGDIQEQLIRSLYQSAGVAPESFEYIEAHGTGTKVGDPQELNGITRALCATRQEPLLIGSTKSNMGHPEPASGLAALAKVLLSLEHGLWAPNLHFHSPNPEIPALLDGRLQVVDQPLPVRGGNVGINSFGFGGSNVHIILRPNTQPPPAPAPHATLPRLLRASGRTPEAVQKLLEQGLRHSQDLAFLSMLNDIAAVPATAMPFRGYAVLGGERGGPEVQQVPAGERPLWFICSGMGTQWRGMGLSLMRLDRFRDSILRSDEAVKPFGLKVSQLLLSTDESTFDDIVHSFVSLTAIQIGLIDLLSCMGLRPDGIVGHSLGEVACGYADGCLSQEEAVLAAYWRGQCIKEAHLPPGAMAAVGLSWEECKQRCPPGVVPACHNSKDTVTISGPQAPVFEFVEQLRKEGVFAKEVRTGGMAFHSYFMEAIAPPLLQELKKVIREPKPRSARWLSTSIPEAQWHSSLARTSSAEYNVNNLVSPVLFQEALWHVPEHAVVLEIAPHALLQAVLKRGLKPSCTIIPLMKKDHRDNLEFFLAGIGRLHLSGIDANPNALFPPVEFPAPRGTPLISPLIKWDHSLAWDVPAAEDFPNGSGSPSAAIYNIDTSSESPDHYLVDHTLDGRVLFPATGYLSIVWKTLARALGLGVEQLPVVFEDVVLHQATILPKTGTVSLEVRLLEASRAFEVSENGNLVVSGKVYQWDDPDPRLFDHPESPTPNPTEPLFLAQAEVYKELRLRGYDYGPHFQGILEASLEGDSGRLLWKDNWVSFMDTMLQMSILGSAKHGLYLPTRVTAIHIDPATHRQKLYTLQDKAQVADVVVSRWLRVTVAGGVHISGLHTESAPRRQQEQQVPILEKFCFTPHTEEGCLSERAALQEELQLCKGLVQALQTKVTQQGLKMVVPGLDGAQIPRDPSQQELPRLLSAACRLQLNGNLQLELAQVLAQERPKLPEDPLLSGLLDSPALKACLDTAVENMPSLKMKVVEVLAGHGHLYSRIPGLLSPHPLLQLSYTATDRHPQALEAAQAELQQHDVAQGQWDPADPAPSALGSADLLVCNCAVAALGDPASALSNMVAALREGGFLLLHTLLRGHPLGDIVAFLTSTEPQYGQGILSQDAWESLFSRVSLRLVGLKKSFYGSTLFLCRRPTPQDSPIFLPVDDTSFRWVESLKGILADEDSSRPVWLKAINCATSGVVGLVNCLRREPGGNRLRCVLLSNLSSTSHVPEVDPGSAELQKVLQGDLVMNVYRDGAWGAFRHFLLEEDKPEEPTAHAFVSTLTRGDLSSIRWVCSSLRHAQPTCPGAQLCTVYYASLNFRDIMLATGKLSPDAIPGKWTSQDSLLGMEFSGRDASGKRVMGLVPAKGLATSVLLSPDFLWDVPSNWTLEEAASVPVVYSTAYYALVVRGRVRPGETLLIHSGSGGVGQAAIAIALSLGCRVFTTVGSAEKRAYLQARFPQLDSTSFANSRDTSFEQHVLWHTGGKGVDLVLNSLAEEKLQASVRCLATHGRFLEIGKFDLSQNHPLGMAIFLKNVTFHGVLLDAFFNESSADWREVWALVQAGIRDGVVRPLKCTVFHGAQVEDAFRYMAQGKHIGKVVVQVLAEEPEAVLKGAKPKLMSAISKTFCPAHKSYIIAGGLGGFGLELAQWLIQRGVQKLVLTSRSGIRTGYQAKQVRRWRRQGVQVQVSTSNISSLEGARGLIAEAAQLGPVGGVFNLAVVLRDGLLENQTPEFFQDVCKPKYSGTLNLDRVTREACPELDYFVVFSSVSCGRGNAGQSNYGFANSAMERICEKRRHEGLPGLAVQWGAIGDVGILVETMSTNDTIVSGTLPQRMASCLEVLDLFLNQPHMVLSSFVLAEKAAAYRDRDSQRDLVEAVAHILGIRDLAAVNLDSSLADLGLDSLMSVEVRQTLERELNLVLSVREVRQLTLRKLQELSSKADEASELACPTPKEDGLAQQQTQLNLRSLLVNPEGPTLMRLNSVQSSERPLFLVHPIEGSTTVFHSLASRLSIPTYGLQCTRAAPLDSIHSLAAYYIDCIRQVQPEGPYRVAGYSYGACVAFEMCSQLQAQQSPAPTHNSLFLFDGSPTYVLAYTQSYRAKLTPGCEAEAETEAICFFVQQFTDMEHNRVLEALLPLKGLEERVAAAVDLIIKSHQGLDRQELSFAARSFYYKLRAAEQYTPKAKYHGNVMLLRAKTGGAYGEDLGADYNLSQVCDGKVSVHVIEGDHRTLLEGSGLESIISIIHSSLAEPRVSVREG
# CRFBP-R2 agonist = CRF-BP/CRF-R2 complex agonism; HEK293 CRF-R2/CRF-BP, calcium dye fluorescence (FLIPR); percent of saturating CRF peptide response; activation, % at 13.2 µM; 350,000 compounds, 0.46% hits; AID 588473;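 active = activation of at least 50%, plus an integration ratio under a set limit after plate pattern correction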;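 note: plate controls were neutral control wells without compound for no effect and CRF at EC100 for full effect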
# PfG6PD confirm = confirmation of Plasmodium falciparum G6PD inhibitors; recombinant PfGluPho, NADPH-diaphorase-resazurin fluorescence; inhibition, % at 20 µM; 2,400 compounds, 34% hits; shares compounds with PfG6PD inh; AID 504753;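 active = inhibition of at least 50% at 20 µM in any single replicate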;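 note: 0% = DMSO with substrate and 100% = DMSO lacking glucose-6-phosphate substrate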
# Diaphorase 10uM = counter-screen for P. falciparum G6PD inhibitors: diaphorase inhibitors, oxidizers; inhibition, % at 20 µM; AID 504862; diaphorase-coupled resazurin reduction, fluorescence, NADPH 10 uM; 820 compounds, 39% hits; shares compounds with PfG6PD inh;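 active = average inhibition reaching 50% or more with the compound at 20 µM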;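 note: resorufin red fluorescence formed as diaphorase reduces resazurin using NADPH; 0% = DMSO with enzyme and 100% = DMSO without enzyme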
# Diaph ctr 30uM = inhibits diaphorase or oxidizes, flagging false PfG6PD hits. shares compounds with PfG6PD inh. Diaphorase/resazurin coupled assay, resorufin fluorescence, 30 uM NADPH. inhibition, % at 20 µM. 820 compounds, 29% hits;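 active = inhibition averaging 50% or more, tested at 20 µM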;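 note: 0% = DMSO with enzyme and 100% = DMSO wells lacking diaphorase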
# An asterisk follows results filed as active; · = not tested or not shown.
SMILES,aDG glyco up,CRFBP-R2 block,PfG6PD inh,H9c2 protect,FAS TE block,CRFBP-R2 agonist,PfG6PD confirm,others
O=C(/C=C/c1cccs1)N1CCN(c2ccc(O)cc2)CC1,1.9,9.0,64.0*,1.9,-6.2,0.5,36.4,
CCOC(=O)c1sc(NC(=O)CSc2nc(C)cc(C)n2)c(C#N)c1C,0.2,23.8,-21.4,-1.0,23.4,6.2,·,
O=C(Nc1ccc(F)cc1)N(Cc1ccco1)Cc1cc2cc3c(cc2[nH]c1=O)OCO3,0.9,-19.7,-8.3,6.9,4.8,-1.2,·,
Cc1cccn2c(=O)c3cc(C(=O)NC4CCCC4)c(=N)n(Cc4ccc(F)cc4)c3nc12,0.7,8.3,63.5*,-3.9,2.8,2.7,-9.7,
Cc1ccc(CCNC(=O)CCNS(=O)(=O)c2ccc3c(c2)oc(=O)n3C)cc1,-0.2,5.3,-3.4,-5.8,-1.0,-0.4,·,
S=c1[nH]nc(Nc2ccc(Cl)cc2)s1,0.0,-2.7,64.5*,2.9,-3.1,-1.9,35.8,
Cc1ccc(NNC(=O)Nc2ccc(Cl)cc2)nn1,0.0,9.0,68.1*,1.9,-0.1,-0.1,25.9,
C=CCN1C(=O)/C(=c2\sc3nc(=O)c(Cc4ccccc4Cl)nn3c2=O)c2ccccc21,0.1,-11.5,50.4,-4.5,3.3,-0.3,·,
Cc1ccsc1/C=N/NC(=O)c1cccc(S(=O)(=O)Nc2ccccc2Cl)c1,0.4,11.4,64.3*,8.6,-2.3,-1.0,60.4*,Diaphorase 10uM=42.7;Diaph ctr 30uM=47.0
CC(C)C1C(=O)N(Cc2cn(CCC3OCCO3)nn2)CCS(=O)(=O)N1Cc1ccc(-c2ccc(F)cc2Cl)cc1 (stereo unspecified),-0.1,·,·,-4.1,5.7,·,·,
Cc1cccc(-n2c(=S)[nH]c3sc4c(c3c2=O)CCc2ccccc2-4)c1,-0.8,-9.4,66.7*,17.1,2.3,-0.1,51.9*,Diaphorase 10uM=-24.4;Diaph ctr 30uM=6.3
Cc1cc(C)c2c(=O)n(CC(=O)NC3CCCC3)sc2n1,-0.2,-8.5,90.2*,-32.5,-7.9,0.8,72.9*,Diaphorase 10uM=-32.2;Diaph ctr 30uM=-16.1
COc1cc(N)c2ncccc2c1SC,0.3,-20.6,65.6*,10.9,-11.6,7.0,61.7*,Diaphorase 10uM=-9.3;Diaph ctr 30uM=8.1
Cc1ccc(S(=O)(=O)NNC(=O)c2cccs2)c(C)c1,-0.2,-6.2,-8.9,-2.1,-13.5,-0.6,·,
O=C(Cn1sc2ccccc2c1=O)Nc1ccccc1,-0.4,-14.4,122.0*,-32.8,-7.3,1.5,107.5*,Diaphorase 10uM=-10.3;Diaph ctr 30uM=10.4
CC1=CC(=O)C(Sc2ccc(C)cc2)=CC1=O,-0.3,-19.9,123.9*,-21.6,9.7,-1.6,109.0*,Diaphorase 10uM=90.5*;Diaph ctr 30uM=63.8*
CCOC(=O)c1sc(NC(=O)CSc2nnc(Cc3ccccc3)o2)c(C#N)c1C,1.7,24.3,88.1*,-12.8,1.6,3.3,59.6*,Diaphorase 10uM=-24.1;Diaph ctr 30uM=-17.6
COc1cc(-c2[nH]ncc2CN2CCN(c3cccc(C)n3)CC2)cc(OC)c1OC,0.1,10.2,-16.9,-4.4,2.5,-1.4,·,
CC(C)c1nnc(NC(=O)c2sc3ccccc3c2Cl)s1,0.4,-3.7,63.8*,-17.9,-6.5,-3.9,62.5*,Diaphorase 10uM=39.4;Diaph ctr 30uM=35.7
Cc1cc2[nH]c(=O)cc(-c3ccccc3)n2n1,-0.1,-7.0,16.4,-11.0,-6.1,1.2,·,
CN(C)CCNc1ccc(CO)c2sc3ccc(O)cc3c(=O)c12,-0.2,26.2,24.7,14.2,-3.8,-5.2,·,
COC(=O)CCC(=O)OC1(C)C(=O)C2=CN(C3CCCC3)C(c3ccc(OC)cc3)=CC2=C(Br)C1=O (stereo unspecified),0.5,12.2,70.4*,5.0,-7.7,0.3,67.4*,Diaphorase 10uM=55.9*;Diaph ctr 30uM=50.5*
O=C(Nc1cccc([N+](=O)[O-])c1)N1CCCCCC1,-0.1,0.0,3.0,-2.4,17.4,-1.1,·,
Cc1onc(-c2ccccc2Cl)c1C(=O)Oc1cccc2cccnc12,0.5,3.2,6.9,2.2,18.9,-0.5,·,
O=C(NCCCN1CCOCC1)c1sc2cc([N+](=O)[O-])ccc2c1Cl,0.2,-2.5,87.5*,0.1,7.9,0.2,94.6*,Diaphorase 10uM=-22.2;Diaph ctr 30uM=-20.9
SMILES,aDG glyco up,CRFBP-R2 block,PfG6PD inh,H9c2 protect,FAS TE block,CRFBP-R2 agonist,PfG6PD confirm,others
Cc1cc(OCCn2ccnc2)cc(C)c1Cl,0.4,-5.0,-1.9,-4.8,-6.8,2.0,·,
Cc1nc2cc(NC(=O)N3CCN(c4ccccn4)CC3)ccc2o1,-0.1,-31.8,34.6,0.4,-5.7,2.5,·,
COc1ccc(CCNC(=O)[C@H](C)N2C(=O)N3CCc4c([nH]c5ccccc45)[C@@]3(C)C2=O)cc1,0.0,-29.2,7.9,-11.0,11.1,0.9,·,
CCSc1nc2c([nH]1)c(=O)n(C)c(=S)n2C,0.0,17.3,62.1*,11.9,-3.8,-2.8,40.9,
Cc1cccn2c(=O)c3cc(C(=O)NC4CCCCC4)c(=N)n(Cc4ccccc4)c3nc12,2.0,-1.8,69.7*,-14.8,25.5,6.5,-1.3,
COC(=O)c1ccc(CCc2cc(O)ccc2O)cc1,0.1,3.6,59.0,-14.5,0.0,-3.5,9.5,
Cc1ccc(C2(c3ccc(C)cc3)CC2C(=O)Nc2ccc([N+](=O)[O-])cc2O)cc1 (stereo unspecified),-0.5,17.7,92.5*,-16.8,-14.9,5.7,19.1,
Cc1ccc(NC(=S)N(CCN(C)C)Cc2cc3cc(C)cc(C)c3[nH]c2=O)cc1,0.0,-30.0,26.1,11.1,-4.0,-0.8,·,
Cc1ccc(CS/C(Nc2ccccc2C)=C(\C#N)C(N)=O)c(C)c1,0.4,1.0,17.9,-13.9,4.5,-1.4,·,
CC1=C(SCCC#N)S/C(=C2\SC(C)=C(SCCC#N)S2)S1,0.0,12.0,59.6*,-7.9,10.9,-3.2,3.0,
Cc1c(Cl)c([N+](=O)[O-])nn1Cc1ccc(C(=O)N/N=C\c2cccc(Br)c2)o1,1.7,22.1,104.8*,7.5,33.0,0.7,61.0*,Diaphorase 10uM=61.4*;Diaph ctr 30uM=49.3
COc1ccc(C(NC(=O)C2CCN(CCOc3ccc(Cl)cc3Cl)CC2)c2cccs2)cc1 (stereo unspecified),0.8,·,·,-9.8,22.9,·,·,
COCCNC(=O)c1c(C)cc(C)cc1C,0.1,6.0,9.4,-6.4,-12.5,-1.8,·,
Cc1ccc(C(=O)O)cc1NC(=S)NCCc1ccccc1,-0.2,7.2,-11.2,3.8,-4.7,-0.3,·,
CC1(C)C(=O)N(OCc2ccccc2)C(C)(C)C(=O)N1OCc1ccccc1,0.3,-13.9,3.9,5.6,9.5,-0.1,·,
O=C(Cc1ccc(Br)cc1)NC1CCSC1=O (stereo unspecified),0.2,-13.4,-1.2,7.7,-0.9,1.7,·,
COc1ccc(Nc2cc(C)c3ccccc3n2)cc1,-0.2,-24.4,65.6*,-9.4,10.1,0.2,-1.3,
COc1ccc(S(=O)(=O)/N=C2\C=C(Nc3ccc(O)cc3)C(=O)c3ccccc32)cc1,-0.6,25.5,108.6*,-6.1,31.0,-1.5,52.3*,Diaphorase 10uM=40.1;Diaph ctr 30uM=48.1
